Results as given in ChEMBL document CHEMBL3988442, “University of Dundee, Small-Polar-MMV Screening Library” (2021).

How the values were obtained:
[1] = target: T1, Aspartate--tRNA(Asp/Asn) ligase (Mycobacterium tuberculosis (strain ATCC 25618 / H37Rv)) (UniProt P9WFW3); assay: Assay for Asp RNA synthetase-1 from Mycobacterium tuberculosis; format: functional; parameters: scale not given: direction of the effect not stated beside the values; settings: 30 µM; further: in the data most compounds retested in dose-response had high values
T1 sequence (whole entry): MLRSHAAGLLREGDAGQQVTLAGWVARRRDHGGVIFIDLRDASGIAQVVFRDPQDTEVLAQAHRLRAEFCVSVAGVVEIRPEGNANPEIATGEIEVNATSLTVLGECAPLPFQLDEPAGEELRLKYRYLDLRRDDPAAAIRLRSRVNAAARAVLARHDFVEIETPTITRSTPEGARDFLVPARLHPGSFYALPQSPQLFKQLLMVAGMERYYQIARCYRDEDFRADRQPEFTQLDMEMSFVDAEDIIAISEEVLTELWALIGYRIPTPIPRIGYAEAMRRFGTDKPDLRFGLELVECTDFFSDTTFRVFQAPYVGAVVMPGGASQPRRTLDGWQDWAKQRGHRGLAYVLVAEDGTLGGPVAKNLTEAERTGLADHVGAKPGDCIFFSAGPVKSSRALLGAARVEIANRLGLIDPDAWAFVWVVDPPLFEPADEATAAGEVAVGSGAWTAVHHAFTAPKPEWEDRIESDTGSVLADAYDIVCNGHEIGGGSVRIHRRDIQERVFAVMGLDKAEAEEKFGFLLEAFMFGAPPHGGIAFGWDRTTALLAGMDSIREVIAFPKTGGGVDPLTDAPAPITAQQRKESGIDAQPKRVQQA

[2] = target: Shiga toxin 2 (Escherichia coli O157:H7) (UniProt P09385+P09386); assay: E. coli 0.157:H7 Shiga Toxin SOP - stx2 screening assay; format: functional; parameters: scale not given: direction of the effect not stated beside the values; settings: 30 µM

| Compound | Percent Effect [1] | Percent Effect [2] |
| --- | --- | --- |
| CN(Cc1cccc(Cl)c1)S(=O)(=O)N1CCOCC1 | 2.4% | 7.77% |
| OC1(Cn2ccc3ccncc32)CCN(Cc2ccccn2)CC1 | -0.402% | -26.5% |
| O=C(Cc1ccc2c(c1)CCO2)N1CCCCC1Cn1cccn1 (configuration not stated) | -2.75% | -6.84% |
| Clc1ccc2oc(C3CCN(Cc4cccnc4)CC3)nc2c1 | 1.26% | -46.7% |
| Cn1cnnc1S(=O)(=O)C1CCN(S(=O)(=O)c2ccc(F)c(Cl)c2)CC1 | 2.04% | -2.86% |
| c1ccc(CN2CC[C@@H]3O[C@@H](COCC4CCOCC4)CC[C@@H]32)nc1 | 7.81% | -21.9% |
| Cc1ccc(F)cc1S(=O)(=O)N(C)CC(N)=O | 2.69% | -5.32% |
| CCCNC(=O)CN1CCN(Cc2csc(C(C)(C)C)n2)CC1 | -3.03% | 11.1% |
| CCC(C)[C@H](NC(=O)c1cc(Br)ccc1-n1cnnn1)C(=O)OC (some centres not stated) | -2% | -22.1% |
| CCn1ncnc1C(C)NC(=O)C1CCN(C(C)C)CC1 (configuration not stated) | 3.06% | -16.7% |
| O=C(CS(=O)(=O)CC1CCCCC1)NC1CCCCNC1=O (configuration not stated) | -4.37% | -23% |
| Cc1cn2nc(N3CCCN(Cc4noc(C)n4)CC3)sc2n1 | -1.65% | 0.184% |
| N#Cc1ccccc1CN1C[C@@H]2CC[C@H](C1)N(Cc1cscn1)C2=O | -3.02% | 3.66% |
| Cn1cnnc1C1CCCN(C(=O)NCc2ccc3c(c2)OCO3)C1 (configuration not stated) | -2.83% | 7.83% |
| CN(CCNC(=O)Nc1ccncc1)C1CCCCC1 | 1.25% | -5.92% |
| Cc1noc([C@@]23CCO[C@@H]2CCN(CC2CCOCC2)C3)n1 | 6.14% | -16.8% |
| Cc1ncc(CN2Cc3ccccc3O[C@]3(CC[C@H](CO)CC3)C2)cn1 | 0.551% | 18.1% |
| COC(=O)NCc1cc2n(n1)CCCN(C(C)=O)C2 | -4.82% | 15.5% |
| Cc1nc2c(c(N3CC=CC3)n1)CCN(Cc1ccoc1)CC2 | -8.35% | -69.4% |
| Cc1noc([C@@]23CCO[C@@H]2CCN(C(=O)c2sccc2C)C3)n1 | -0.466% | -3.55% |
| COc1ccc(NC(=O)C(c2cccc(F)c2)N2CCOCC2)cc1 (configuration not stated) | 5.63% | -8.77% |
| COc1ccc2c(c1)CN(Cc1nc3ccsc3c(=O)[nH]1)CC2 | -2.11% | 10.8% |
| CCn1c(N)nc2cc(C(=O)NCCc3ccccc3C)cnc21 | 7.33% | -69.2% |

| Compound | Percent Effect [1] | Percent Effect [2] |
| --- | --- | --- |
| CN(CC1CN(Cc2cn3ccsc3n2)CCO1)c1cccnn1 (configuration not stated) | -3.78% | -9.36% |
| Cc1nc(CN2CCN(Cc3nccn3C)CC2)no1 | -3.87% | 6.4% |
| COc1ccc(CCC(=O)N2CCCC2Cn2cc(C)cn2)cc1F (configuration not stated) | -1.15% | 18.7% |
| Cc1ccc(-c2cc(N)c(=O)n(CC(=O)NCC3CCCCC3)n2)s1 | 7.19% | 2.09% |
| CCO[C@H]1CO[C@@]2(CCCN(Cc3nc(C)cs3)C2)C1 | -4.51% | -13.5% |
| COc1ccc(NC(=O)CNc2cccc3c2CCCC3)c(OC)c1 | 1% | -28.6% |
| Cc1ccc(OCCCNC(=O)NC(C)c2nncn2C)cc1 (configuration not stated) | -2.1% | 7.34% |
| COc1ncccc1CNC(=O)c1cccnc1O | -1.39% | -17.1% |
| O=C1CCSCC(C(=O)N2CCOCC2)N1 (configuration not stated) | 1.64% | 3.97% |
| Cn1cnc2c1C(COCC1CC1)CN(Cc1ccsc1)C2 (configuration not stated) | 5.14% | -1.62% |
| COc1ccc(-c2nccnc2C2CCN(C(C)=O)CC2)cc1 | 0.0149% | 12% |
| CS(=O)(=O)NCC1CCCN(C(=O)Nc2cccnc2N2CCCC2)C1 (configuration not stated) | 6.08% | -16.6% |
| O=C(CCc1ccccc1)N1CCC(N2CCNC2=O)CC1 | 1.87% | 26% |
| CC(NC(=O)COc1ccc(F)cc1)c1nnc2n1CCCCC2 (configuration not stated) | 8.46% | 13.1% |
| CCN(C(=O)COC)C(c1cccnc1)c1cc(C)cc(C)c1 (configuration not stated) | 1.28% | -51.4% |
| Cc1nnc(NCC2(c3ccc(Cl)cc3Cl)CCOCC2)c(C#N)c1C | 1.93% | -16.4% |
| O=C(c1cc(C2CC2)[nH]n1)N1CCN(Cc2ccsc2)CC1 | -6.85% | -27.3% |
| Cn1nc(COc2cccnc2)c2c1CCN(c1cnccn1)C2 | 10.9% | 7.98% |
| O=C([C@@H]1CC[C@@H]2[C@@H](CCN2Cc2ccoc2)O1)N1CCCC1 | 0.466% | 1.2% |
| Cc1nc2c(c(NC3CC3)n1)CCN(C(=O)C(C)(C)O)CC2 | 3.74% | -3.14% |
| O=C1CC2(CCN(CC3CC3)C2)CN1c1ccc2c(c1)OCO2 (configuration not stated) | 14.6% | -55.4% |
| COC(=O)c1cc(C(=O)N2CCCCCC2)n(-c2ccccc2)n1 | -0.856% | 30.9% |
| CC(C)c1nc(CC(=O)Nc2nc(CN3CCCCCC3)cs2)cs1 | -0.836% | -37.6% |
